Assay outcomes: PubChem, several laboratories
WT yeast gro inh = growth inhibition of WT yeast, mitochondrial fusion screen; mitochondrial fusion phenotypic screen, WT strain; inhibition, % at 10 µM; hit rate 2.1% among 190,000; AID 1362; in the data active means inhibition above about 58%; tested in S. cerevisiae
CHOP inh = inhibitors of CHOP induction in ER stress response; hit rate 3.8% among 220,000; AID 2732; CHO-K1 CHOP-promoter luciferase, tunicamycin-induced, 15-18 h; inhibition, % at 10 µM;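 active means compounds that reduced the stress-induced luciferase reporter signal by more than about 70% of percent inhibition, limit read from the data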;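 further: 0% = tunicamycin plus vehicle and 100% = wells without tunicamycin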
L major viab = reduces viability of Leishmania major promastigotes; resazurin fluorescence viability; hit rate 9% among 200,000; inhibition, % at 10 µM; AID 1063; in the data active means inhibition above about 50%;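 further: promastigotes grown with compound for 44 hours at 28 °C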
RAM network inh = blocks the yeast RAM network. S. cerevisiae dse1pr::URA3 reporter, 5-FOA growth OD615, 2 d; analog-sensitive cbk1-as2 kinase mutant strain. inhibition, % at 50 µM. hit rate 1.8% among 190,000;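 active means inhibition above a set limit, 3 SD over mean compound inhibition, cut at about 8.4% in these data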;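 further: 0% = DMSO-only wells with no growth and 100% = 10 µM 1-NA-PP1 full growth; inhibition rescues growth on 5-FOA so higher OD means more RAM inhibition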
Starred values were filed as active, the others as inactive. An excerpt weighted towards active compounds, which were near 13% of everything screened.

What do the screens show for `O=C(Nc1ccc(N2CCOCC2)cc1)c1nc2ccccc2s1`?
CHOP inh: 22.7

Results for O=C(NC1CC1)C1=C[C@@H](C2CC2)C[C@@H](OCc2ccc(CO)cc2)O1 ?
CHOP inh: 11.5

How did CS(=O)(=O)N(CC(O)CON=C1c2ccccc2-c2ccccc21)c1ccc(F)cc1 (centres undefined) do in these assays?
WT yeast gro inh: -13.4; CHOP inh: 73.0*; L major viab: -1.8; RAM network inh: 2.8

What do the screens show for `CCc1ccc(C2CC(c3cccc(Cl)c3)n3nc(N)nc3N2)cc1` (centres undefined)?
WT yeast gro inh: 5.2; CHOP inh: 56.7; L major viab: 54.3*; RAM network inh: 6.2

How did CC(C)c1ccc(NC(=O)C2=NNC(=O)CC2)cc1 do in these assays?
CHOP inh: -0.6

How did Cc1ccc(C(=O)/C=C\NCc2ccccc2)cc1 do in these assays?
WT yeast gro inh: 3.0; CHOP inh: 58.0; L major viab: -6.9; RAM network inh: 3.4

What do the screens show for `COc1ccc(-c2nn(-c3ccccc3)cc2C(=O)O)cc1`?
WT yeast gro inh: 3.8; CHOP inh: -6.2; L major viab: 2.5; RAM network inh: 3.1

How did CSc1ccccc1NC(=O)CN(C)C(C)C(=O)Nc1ccc(C#N)cc1 (centres undefined) do in these assays?
WT yeast gro inh: 14.0; CHOP inh: 16.6; L major viab: 56.4*; RAM network inh: 0.6

How did Nc1nc2n(n1)C(c1cccc(Br)c1)CC(c1ccccc1)N2 (centres undefined) do in these assays?
WT yeast gro inh: -5.1; CHOP inh: -5.9; L major viab: 78.3*; RAM network inh: 0.6

Results for CC1CCN(C(=O)/C=C/c2ccc(C(C)(C)C)cc2)CC1 ?
WT yeast gro inh: 61.6*; CHOP inh: 56.5; L major viab: 29.6; RAM network inh: 0.2

Results for CCC(=O)c1ccc(OCC(=O)NCC2(N3CCCCC3)CCCCC2)cc1 ?
WT yeast gro inh: -9.3; CHOP inh: 23.6; L major viab: 17.6; RAM network inh: 1.2

How did COC(=O)c1cc(NC(=S)N2CCN(C(=O)C3CCCO3)CC2)cc(C(=O)OC)c1 (centres undefined) do in these assays?
WT yeast gro inh: -5.3; CHOP inh: 6.1; L major viab: -5.1; RAM network inh: 1.7

Results for S=c1[nH]nc(CSCc2ccccc2Cl)n1C1CCCCC1 ?
WT yeast gro inh: 73.6*; CHOP inh: 61.0; L major viab: 24.3; RAM network inh: 6.9

How did Cc1cccc(-n2c(=S)[nH]c3c(oc4ccccc43)c2=O)c1 do in these assays?
WT yeast gro inh: 19.8; CHOP inh: -15.7; L major viab: 58.1*; RAM network inh: 6.4

How did CC(C)N(CCNCC(O)COc1ccc(C(C)(C)c2ccccc2)cc1)C(C)C (centres undefined) do in these assays?
WT yeast gro inh: 56.2; CHOP inh: 3.5; L major viab: 93.7*; RAM network inh: -2.0

How did Cc1ccc(-c2nc3ncccc3o2)cc1NC(=O)c1cccs1 do in these assays?
WT yeast gro inh: -4.1; CHOP inh: 4.8; L major viab: 94.8*; RAM network inh: 2.1

What do the screens show for `CCc1cccc(N=c2c([N+](=O)[O-])nn(-c3ccc4c(c3)OCCO4)n2O)c1`?
WT yeast gro inh: 37.7; CHOP inh: 29.7; L major viab: 90.5*; RAM network inh: 5.9

What do the screens show for `COC(=O)c1cn(-c2ccccc2)nc1-c1ccccc1`?
WT yeast gro inh: 3.5; CHOP inh: 8.0; L major viab: 4.5; RAM network inh: 0.3

How did O=C(Nc1ccccc1N1CCN(c2ccccc2)CC1)c1ccccc1 do in these assays?
WT yeast gro inh: 28.6; CHOP inh: 14.3; L major viab: 8.0; RAM network inh: 2.1

How did COc1ccc(C)cc1NC(=O)Cn1cnc2sc(C)c(S(=O)(=O)N3CCOCC3)c2c1=O do in these assays?
WT yeast gro inh: -4.8; CHOP inh: -2.5; L major viab: 9.5; RAM network inh: 6.2

How did S=C(NCCc1ccccc1)NCCc1ccccc1 do in these assays?
WT yeast gro inh: 62.5*; CHOP inh: -12.2; L major viab: 0.6; RAM network inh: 0.1

How did COc1ccc2[nH]c(=O)c(C(c3nnnn3C3CCCC3)N(C)C3CCCCC3)cc2c1 (centres undefined) do in these assays?
WT yeast gro inh: -4.7; CHOP inh: 75.1*; L major viab: 53.1*; RAM network inh: -0.1

Results for O=S(=O)(Nc1ccc(O)c(CN2CCCCC2)c1)c1ccccc1 ?
WT yeast gro inh: 7.6; CHOP inh: 2.0; L major viab: 99.4*; RAM network inh: 0.7

Results for C[C@H](NC(=O)c1ccccc1Cl)C(=O)NCc1cccs1 ?
WT yeast gro inh: 4.2; CHOP inh: 6.4; L major viab: -4.4; RAM network inh: 1.9

What do the screens show for `Cc1ccc2[nH]c(=O)c(CN(Cc3ccco3)C(=O)c3cccs3)cc2c1`?
WT yeast gro inh: -13.0; CHOP inh: 22.9; L major viab: 3.1; RAM network inh: 1.4

How did Cc1cccc(N(CC(O)CON=C2c3ccccc3-c3ccccc32)S(C)(=O)=O)c1 (centres undefined) do in these assays?
WT yeast gro inh: 62.9*; CHOP inh: 70.4*; L major viab: 56.1*; RAM network inh: 9.8*

What do the screens show for `CCO[C@H]1OC(C(=O)Nc2ccccc2)=C[C@@H](c2ccc(Br)cc2)[C@@H]1CCCO`?
WT yeast gro inh: 65.4*; CHOP inh: 20.8; L major viab: 46.0; RAM network inh: 3.3

What do the screens show for `CC(C)(C)n1nnnc1C(c1cccnc1)N(Cc1ccccc1)Cc1ccco1` (centres undefined)?
WT yeast gro inh: -6.7; CHOP inh: 44.5; L major viab: 84.8*; RAM network inh: -0.4

Results for Cc1cccc(OCCCC(=O)Nc2ccc(Br)cc2)c1 ?
WT yeast gro inh: 8.9; CHOP inh: 84.4*; L major viab: -1.4; RAM network inh: 0.8

How did COc1ccc(CNC(=O)CCS(=O)(=O)Cc2cccc(Cl)c2)c(OC)c1 do in these assays?
WT yeast gro inh: 0.0; CHOP inh: -4.5; L major viab: 3.6; RAM network inh: 1.6

How did O=C(CCc1ccccc1)N1CCN(c2ccc(F)cc2)CC1 do in these assays?
WT yeast gro inh: 1.0; CHOP inh: 5.6; L major viab: 15.7; RAM network inh: -1.7

How did Cc1cc(Cl)ccc1OCCCC(=O)OCC(=O)c1c(N)n(C)c(=O)n(C)c1=O do in these assays?
CHOP inh: 3.2

What do the screens show for `CCc1ccc(OCC(=O)Nc2ccc(-c3nc4ccccc4o3)c(O)c2)cc1`?
WT yeast gro inh: 9.5; CHOP inh: 45.2; L major viab: 0.1; RAM network inh: -0.5

How did CCN1CCN(C(=O)CCc2nc3ccccc3n2-c2ccccc2)CC1 do in these assays?
WT yeast gro inh: -13.7; CHOP inh: 26.9; L major viab: 57.5*; RAM network inh: 0.8

What do the screens show for `CC(C)CNS(=O)(=O)c1ccc(CCC(=O)N2CCC(C(N)=O)CC2)cc1`?
WT yeast gro inh: 1.8; CHOP inh: 21.6; L major viab: -1.5; RAM network inh: 0.4

How did CCC1=Nc2cc(C(=O)NCC3CCCO3)ccc2Sc2ccc(Cl)cc21 (centres undefined) do in these assays?
CHOP inh: -3.2

Results for CCOc1ccccc1N1CCN(Cc2cnc(-c3ccccc3)[nH]2)CC1 ?
CHOP inh: 17.3

What do the screens show for `Cc1ccc2nc(NCCCN3CCOCC3)c(C=NCCCN3CCOCC3)c(=O)n2c1`?
WT yeast gro inh: 11.0; CHOP inh: -9.6; L major viab: 78.7*; RAM network inh: 0.9
